Values without a mark were called inactive.

In this assay the test system is XIP peptide (Xip251-270) binding. Briefly: small-molecule binders of XIP peptide, primary screen, biochemical, small-molecule microarray, fluorescence 635/667 nm, 0.1 µg/mL protein (AID 1182). To be noted: fluorescent protein binding, 635 nm, higher = more signal, called active from +8 up or from −8 down.
On to `CC(C)=NOC(C)CN1CCCCc2nc(C)c(C)cc21` (configuration not stated), for which the composite z-score is -0.203. Regarding `CCN1C(C)=C(C(=O)OC)[C@@H](c2ccccc2)N2C(=O)[C@](O)(C(=O)OC)CC(C(C)=O)=C12`, the composite z-score was 0.181. `COC(=O)[C@H](C)NC(=O)CCC1CC(OC(=O)NCc2ccc3c(c2)OCO3)CC2(CCCC(COC(=O)NCCC(C)C)O2)O1` (some centres not stated): the composite z-score is 1.11. For `CCN(CC)CC(O)CN1CCCCc2nc(C)c(C)cc21` (configuration not stated) the value was -0.344; for `CC(C)(C)N1C(=O)[C@H]2[C@H]3[C@H](O)[C@H](O)CC(=NNC(=O)OCc4ccccc4)[C@@H]3CC[C@H]2C1=O`, 0.0863; for `CCN1C(=O)[C@H]2[C@H]3[C@H](O)[C@H](O)CC(=NOC[C@@H](O)[C@H]4O[C@@H]5OC(C)(C)O[C@@H]5[C@H]4O)[C@@H]3CC[C@H]2C1=O`, -0.0371. To `CO[C@@H]1COC(=O)CC=C[C@H](C)[C@H](OC)COC(=O)[C@@H]2CCCN2C(=O)CC=C[C@H]1C` belongs 0.233.

With `CC(CCN1CCc2nc(-c3ccccc3)c(-c3ccccc3)cc2C1)=NO[C@H](C)c1cn([C@H](CO)Cc2ccccc2)nn1`, the composite z-score is 0.899. On to `CCOC(=O)[C@H](CC(C)C)NC(=O)CCC1CC(OC(=O)NCCc2ccc(F)cc2)CC2(CCCC(COC(=O)NCc3cccc(C(F)(F)F)c3)O2)O1` (some centres not stated), for which the composite z-score was -0.0296. To `COc1ccc(COC(=O)NN=C2C[C@@H](O)[C@@H](O)[C@@H]3[C@@H]4C(=O)N(Cc5ccc6c(c5)OCO6)C(=O)[C@@H]4CC[C@H]23)cc1` belongs 0.369. For `COC(=O)[C@@H]1CC[C@H](C)[C@@H](c2ccc(C)cc2)N1C(=O)c1ccc(C=NOC[C@H]2O[C@H](c3ccccc3)C=C[C@@H]2Oc2ccc(OC)cc2)cc1` the value was 0.176; for `CC(=O)OC[C@H]1O[C@H](CCON=C(C)C)C=C[C@@H]1OC(C)=O`, -0.843. To `CO[C@@H]1COC(=O)[C@H](CCSC)NC(=O)CC=C[C@@H](C)COC(=O)[C@@H]2CCCN2C(=O)CC=C[C@H]1C` belongs 0.665. Consider `CCOC(=O)[C@H](CC(C)C)NC(=O)CCC1CC(OC(=O)NCc2ccc3c(c2)OCO3)CC2(CCCC(COC(=O)NCc3ccccc3)O2)O1` (some centres not stated), for which the composite z-score was 0.117. To `CC(CCC(=O)OC[C@H]1O[C@H](C#Cc2ccccc2)C=C[C@@H]1Oc1ccc(C)cc1)=NOC[C@@H](C)[C@H](OCc1ccccc1)C(C)C` belongs -0.582. To `COc1ccc(-c2cnnc(CCCn3ccnc3-c3ccccc3)n2)cc1` belongs 0.0584; to `COc1ccc(COC(=O)NN=C2C[C@@H](O)[C@@H](O)[C@@H]3[C@@H]4C(=O)N(C5CCCCC5)C(=O)[C@@H]4CC[C@@H]23)cc1`, 0.524; to `CCN1C(=O)[C@H]2[C@H]3[C@H](O)[C@H](O)CC(=NO[C@H](C)c4cn([C@H](CO)Cc5ccccc5)nn4)[C@@H]3CC[C@H]2C1=O`, 1.66. For `CO[C@@H]1COC(=O)[C@H](COCc2ccccc2)NC(=O)CC=C[C@@H](C)[C@H](OC)COC(=O)[C@@H](C)NC(=O)CC=C[C@H]1C` the value was 0.455. For `O=C1[C@H]2CCn3c(=O)n(Cc4cc5c(cc4Cl)OCO5)c(=O)n3[C@H]2[C@H](O)[C@@H]2O[C@H]12`, the composite z-score is 0.188. For `COC(=O)CC=C[C@@H](C)[C@@H](C=NOC(C)CN1CCCc2nc(C)c(C)cc21)NS(=O)(=O)c1ccc(C)cc1` (some centres not stated) the value was 0.364. To `COC(=O)CC=C[C@@H](C)[C@@H](C=NOC[C@@H](O)COCc1ccco1)NS(=O)(=O)c1ccc(C)cc1` belongs 0.133; to `C[C@@H]1CC[C@H]2C(=O)O[C@@H](CN=[N+]=[N-])CN2[C@H]1c1ccc(Br)cc1`, 0.223; to `COC(OC)[C@@H](C)[C@H](OC)[C@@H](C)[C@H](OC)c1ccccc1`, -0.17. To `CCOC(=O)[C@H](CC(C)C)NC(=O)CCC1CC(OC(=O)NCc2ccc3c(c2)OCO3)CC2(CCCC(COC(=O)NCCc3ccccc3OC)O2)O1` (some centres not stated) belongs 0.677. As for `CO[C@@H]1COC(=O)[C@@H]2CCCN2C(=O)[C@@H](C)COC(=O)CCC[C@H]1C`, the composite z-score was -0.0308.

`CC(C)=NO[C@@H](C)c1cn([C@H](CO)Cc2ccccc2)nn1`: the composite z-score was -0.407.

Source of the values: PubChem BioAssay.
